# Results published in PubChem BioAssay.
# Target: Torsin-1A-interacting protein 2 (Homo sapiens) (UniProt Q8NFQ8)
# Experiment: LULL1 binders on small-molecule microarray, primary screen, cell lysate, human LULL1 lysate, 635/667 nm fluorescence (AID 1092);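 note: score merges per-feature 667 nm fluorescence with signal-to-noise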
# Conditions: hLULL1 lysate binding, 635 nm fluorescence, higher = more signal
# Sequence of Torsin-1A-interacting protein 2 (Homo sapiens) (Q8NFQ8 whole entry, looked up): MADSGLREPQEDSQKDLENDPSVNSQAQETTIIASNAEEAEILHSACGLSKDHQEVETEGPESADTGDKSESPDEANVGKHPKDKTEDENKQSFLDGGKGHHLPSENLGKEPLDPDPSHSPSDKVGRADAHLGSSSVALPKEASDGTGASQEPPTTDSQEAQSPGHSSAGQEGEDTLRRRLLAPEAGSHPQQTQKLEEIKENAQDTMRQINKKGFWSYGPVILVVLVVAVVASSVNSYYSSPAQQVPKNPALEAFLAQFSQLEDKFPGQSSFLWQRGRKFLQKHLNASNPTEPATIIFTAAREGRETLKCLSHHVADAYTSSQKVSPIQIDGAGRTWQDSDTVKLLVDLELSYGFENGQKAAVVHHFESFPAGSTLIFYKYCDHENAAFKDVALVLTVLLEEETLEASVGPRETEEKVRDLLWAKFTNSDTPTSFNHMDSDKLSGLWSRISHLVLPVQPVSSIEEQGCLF
row,SMILES,composite z-score
1,O=C1c2ccccc2[C@](Cc2ccccc2I)(C(=O)O)[C@H](c2ccc(CO)cc2)N1Cc1ccccc1C(F)(F)F,3.14
2,C=CCN1C(=O)[C@@]2(O[C@@H](CCO)[C@H]([Si](C)(C)c3ccc(OC)cc3)[C@H]2C)c2cc(NC(C)=O)ccc21,1.96
3,O=C1O[C@@H](c2ccccc2)[C@@H](c2ccccc2)N2[C@@H](c3ccc(O)cc3)[C@]3(C(=O)Nc4ccccc43)[C@@H](C(=O)NC[C@H](O)c3ccccc3)[C@H]12,2.02
4,C=C(CCCC)C(=O)CC[C@@H](OC(=O)c1ccccc1-c1ccccc1C(=O)O)c1ccc(CO)o1,0.779
5,COCCOC(=O)N1C(=O)[C@@]2(c3cc(C#CCCO)ccc31)[C@H](c1ccc(O)cc1)N1[C@H](c3ccccc3)[C@H](c3ccccc3)OC(=O)[C@H]1[C@@H]2C(=O)N1CCCCCCC1,2.86
6,O=C(NCC(O)CO)[C@]1(CCS(=O)(=O)c2ccccc2)N=C(c2ccc(OCCCO)cc2)O[C@@H]1c1ccccc1 (stereo not given in full),3.67
7,CC(C)NC(=O)[C@@H]1c2ccccc2C(=O)N(C2CCCCC2)[C@H]1c1ccc(CO)cc1,1.48
8,CCOC(=O)C=Cc1cccc(OC)c1O,0.0496
9,NC(=O)NCC#Cc1ccc2c(c1)[C@]1(C(=O)N2)[C@H](C(=O)NC[C@H](O)c2ccccc2)[C@H]2C(=O)O[C@H](c3ccccc3)[C@H](c3ccccc3)N2[C@@H]1c1ccccc1OCCO,2.35
10,CN1C(=O)C2C(C1=O)C1C=C(c3ccc(CO)cc3)C2C(C2CC2)N1Cc1cc2c(cc1Br)OCO2 (stereo not given),3.49
11,O=C1OCCC/C=C\[C@H]2OC34C=CCN(Cn5nnc6ccccc65)C(=O)[C@H]3N(CCCO)C(=O)[C@@H]4C12 (stereo not given in full),3.64
12,CC(C)N1C(=O)c2ccccc2[C@](C)(C(=O)NC2CC2)[C@@H]1c1ccc(CO)cc1,2.66
13,O=C1C2C=CC(C(O)CCc3ccccc3)N(Nc3ccccc3)C2C(=O)N1c1ccccc1 (stereo not given),3.4
14,O=C1O[C@H](c2ccccc2)[C@H](c2ccccc2)N2[C@H]1[C@@H](C(=O)N1CCCCCCC1)[C@]1(C(=O)Nc3ccc(C#CC4=CCCCC4)cc31)[C@H]2c1ccc(O)cc1,5.19
15,CC(C)OC(=O)C1=CCC(c2cccc(Cl)c2)O1 (stereo not given),3.3
16,C=CCN1C(=O)[C@@]2(O[C@@H](CCO)[C@H]([Si](C)(C)c3ccc(OC)cc3)[C@H]2C)c2cc(N3C(=O)COc4ccccc43)ccc21,1.81
17,C=CCC(OC(C)=O)[C@@H]1[C@@H](N(Cc2ccc(-c3ccccc3)cc2)C(=O)c2ccc(C)cc2)c2cc(OCCCO)ccc2N1C(=O)c1ccc2ccccc2n1 (stereo not given in full),0.209
18,COCCOC(=O)N1C(=O)[C@@]2(c3cc(C#CC4=CCCCC4)ccc31)[C@H](c1ccc(OCCO)cc1)N1[C@H](c3ccccc3)[C@H](c3ccccc3)OC(=O)[C@H]1[C@@H]2C(=O)Nc1nc2ccccc2s1,3.06

row,SMILES,composite z-score
1,O=[N+]([O-])c1ccc(C[n+]2ccc(CCCO)cc2)o1,2.46
2,C=C(C)[C@@H]1CC=C(C(O)C2C=CC3C(=O)N(Cc4ccccc4)C(=O)C3N2n2cnnc2)CC1 (stereo not given in full),1.3
3,CCCNC(=O)[C@@]1(C)c2ccccc2C(=O)N(Cc2cc(F)cc(C(F)(F)F)c2)[C@H]1c1ccc(CO)cc1,2.08
4,CO[C@H]1O[C@H](CO)[C@@H](OC(=O)Nc2cccc(F)c2)[C@H](OC(=O)Nc2ccccc2-c2ccccc2)[C@@H]1OC(=O)Nc1ccccc1-c1ccccc1,3.34
5,CCOC(=O)N1C(c2ccc(OCCCO)cc2)=NC(C(=O)OC)N1C(=O)OCC (stereo not given),3.21
6,COCCCNC(=O)[C@@]1(Cc2ccccc2I)c2ccccc2C(=O)N(Cc2ccccc2)[C@H]1c1ccc(CO)cc1,1.62
7,COc1ccc(C#Cc2ccc3c(c2)[C@]2(C(=O)N3)[C@H](C(=O)N3CCN(c4ncccn4)CC3)[C@H]3C(=O)O[C@H](c4ccccc4)[C@H](c4ccccc4)N3[C@@H]2c2ccc(O)cc2)cc1,2.33
8,CN(C)CCCC[C@@H]1NC(=O)[C@@H]2C[C@H](C(=O)NCc3ccc(F)cc3)[C@H](c3cccc(OCCO)c3)N2C1=O,2.96
9,O=C1O[C@@H](c2ccccc2)[C@@H](c2ccccc2)N2[C@@H](c3ccc(O)cc3)[C@]3(C(=O)Nc4ccc(C#CCCO)cc43)[C@@H](C(=O)O)[C@H]12,2.79
10,CC(C)NC(=O)[C@@]1(c2ccc([N+](=O)[O-])cc2)CC(=O)N(C(C)C)[C@@H]1c1ccc(CO)cc1,2.61
11,C=CCC(OC(C)=O)[C@@H]1[C@@H](N(Cc2ccc(-c3cccc(C(F)(F)F)c3)o2)C(=O)Cc2ccc(OC)cc2)c2cc(OCCCO)ccc2N1C(=O)Cc1ccc(OC)cc1 (stereo not given in full),-0.106
12,C[n+]1ccc2ccc(O)cc2c1,1.14
13,C=C(CCCC)/C(=C/C[C@H](OC(C)=O)c1ccc(CO)o1)c1cc(C(=O)OC)ccc1OC,1.8
14,COCCOC(=O)N1C(=O)[C@@]2(c3cc(C#Cc4ccc(OC)cc4)ccc31)[C@H](c1ccc(OCCO)cc1)N1[C@H](c3ccccc3)[C@H](c3ccccc3)OC(=O)[C@H]1[C@@H]2C(=O)N1CCc2cc(OC)c(OC)cc2C1,0.434
15,CC(C)C(O)C1C=CC2C(=O)N(C)C(=O)C2N1N1CCCCC1 (stereo not given),3.58
16,CCN(CC)c1ccc(N2CC=CC34O[C@@H]5C=CCOC(=O)[C@@H]5[C@H]3C(=O)N(CCCCCO)[C@@H]4C2=O)cc1 (stereo not given in full),2.74
17,Cc1cc(C)c(C(O)C2C=CC3C(=O)NC(=O)C3N2Nc2ccccn2)c(C)c1 (stereo not given),1.65
